Measured values reported in PubChem BioAssay AID743311 (Broad Institute, 2014).
Measured potencies and affinities stand elsewhere. Activity calls are given as the source filed them. The rule behind the calls is not given here.

Assay: toxicity to HepG2 liver cells – cell-based, plate reader, dry powder, set 6, cytotoxicity control, dose response (AID 743311)
Conditions: series mostly up to 26 µM; activity change, negative = cytotoxicity: at the top concentration

| SMILES | activity change, negative = cytotoxicity |
| --- | --- |
| COc1ccccc1OCCn1c(=S)[nH]c2ccccc21 | 10.4% (inactive) |
| Cc1ccc(C(C)C)c(OCCn2c(NC#N)nc3ccccc32)c1 | 3.67% (inactive) |
| Cc1ccc(C(C)C)c(OCCn2c(=S)[nH]c3ccccc32)c1 | 9.57% (inactive) |
| OCc1nc2ccccc2n1CCOc1ccccc1 | 6.61% (inactive) |
| CC(C)(C)c1ccc(OCCn2c(CO)nc3ccccc32)cc1 | -2.48% (inactive) |
| CCCc1nc2ccccc2n1CCOc1ccccc1 | 18.3% (inactive) |
| Cc1ccc2c(c1)[nH]c(=S)n2CCOc1ccccc1 | -0.904% (inactive) |
| COc1ccccc1OCCn1c(SC)nc2ccccc21 | 5.77% (inactive) |
| CC(C)(C)c1ccc(OCCn2cnc3ccccc32)cc1 | 4.09% (inactive) |
| Cc1cccc(OCCn2c(=S)[nH]c3ccccc32)c1 | 20.7% (inactive) |
| Cc1cccc(OCCn2cnc3ccccc32)c1 | 19.8% (inactive) |
| c1ccc2c(c1)ncn2CCOc1ccc2c(c1)CCC2 | -6.54% (inactive) |
| CSc1nc2ccccc2n1CCOc1ccc(C)cc1 | 20% (inactive) |
| CSc1nc2ccccc2n1CCOc1cc(C)ccc1C(C)C | 4.69% (inactive) |
| Cc1ccc(OCCn2cnc3ccccc32)c(C(C)C)c1 | -8.61% (inactive) |
| CC(C)Oc1ccc(OCCn2cnc3ccccc32)cc1 | 22.7% (inactive) |
| Clc1ccc(OCCn2cnc3ccccc32)c(Cl)c1 | 1.13% (inactive) |
| Fc1cccc2c1[nH]c(=S)n2CCOc1ccccc1 | 0.48% (inactive) |
| FC(F)(F)c1cccc(OCCn2cnc3ccccc32)c1 | 27.1% (inactive) |
| COc1ccc(OCCn2cnc3ccccc32)cc1 | 18.3% (inactive) |
| CC(C)Oc1cccc(OCCn2cnc3ccccc32)c1 | -12.9% (inactive) |
